Reference: PubChem BioAssay AID1159580 (chemical genetic matrix, 2015)
In all, about 5,500 compounds went through this assay and about 2,000 (36%) were called active. About 18% were inconclusive and are not listed. Cut-off read from the data, not from the text of the source: active = normalized growth mostly below about 0.91 (no sharp cut-off); inconclusive = no clear call, values can overlap the other calls; inactive = mostly above about 0.92. Some of the results follow.

Assay: chemical genetic growth profiling, strain panel (AID 1159580);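 note: tested at 20 µM; growth read once vehicle control cultures reached saturation at 30 °C; 1 = growth at the plate median or of vehicle wells; lower values mean less growth of the strain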
Details: growth OD
[1] = S. cerevisiae deletion strains, locus YAL013W, strain DEP1, active compounds read low
[2] = S. cerevisiae deletion strains, locus YDR150W, strain NUM1, active compounds read low
[3] = S. cerevisiae deletion strains, locus YGR078C, strain PAC10, active compounds read low
[4] = S. cerevisiae deletion strains, locus YGR229C, strain SMI1, active compounds read low
[5] = S. cerevisiae deletion strains, locus YMR307W, strain GAS1, active compounds read low
[6] = S. cerevisiae deletion strains, locus YNL153C, strain GIM3, active compounds read low
[7] = S. cerevisiae deletion strains, locus YNL322C, strain KRE1, active compounds read low
[8] = S. cerevisiae deletion strains, locus YPL055C, strain LGE1, active compounds read low
[9] = S. cerevisiae deletion strains, locus YPL241C, strain CIN2, active compounds read low
[10] = S. cerevisiae deletion strains, locus YDL101C, strain DUN1, active compounds read low
[11] = S. cerevisiae deletion strains, locus YHR030C, strain SLT2, active compounds read low
[12] = S. cerevisiae deletion strains, locus YBR229C, strain ROT2, active compounds read low
[13] = S. cerevisiae deletion strains, locus YDL134C, strain PPH21, active compounds read low
[14] = S. cerevisiae deletion strains, locus YEL061C, strain CIN8, active compounds read low
[15] = S. cerevisiae deletion strains, locus YHR087W, strain rtc3, active compounds read low
[16] = S. cerevisiae deletion strains, locus YJR043C, strain POL32, active compounds read low
[17] = S. cerevisiae deletion strains, locus YJR075W, strain HOC1, active compounds read low
[18] = S. cerevisiae deletion strains, locus YLR039C, strain RIC1, active compounds read low
[19] = S. cerevisiae deletion strains, locus YLR058C, strain SHM2 (second series), active compounds read low
[20] = S. cerevisiae deletion strains, locus YLR085C, strain ARP6, active compounds read low
[21] = S. cerevisiae deletion strains, locus YLR262C, strain YPT6, active compounds read low
[22] = S. cerevisiae deletion strains, locus YML094W, strain GIM5, active compounds read low
[23] = S. cerevisiae deletion strains, locus YMR219W, strain ESC1, active compounds read low
[24] = S. cerevisiae deletion strains, locus YMR263W, strain SAP30, active compounds read low
[25] = S. cerevisiae deletion strains, locus YNL298W, strain CLA4 (second series), active compounds read low
[26] = S. cerevisiae deletion strains, locus YNR030W, strain Alg12, active compounds read low
[27] = S. cerevisiae deletion strains, locus YPR135W, strain CTF4, active compounds read low

Measured: normalized growth

CCCC[N+]1(C)C2CC(OC(=O)[C@H](CO)c3ccccc3)CC1C1OC12 (stereo not given in full)
inactive: [1] 1 | S. cerevisiae deletion strains, locus YAL040C, strain CLN3, active compounds read low 1.05 | S. cerevisiae deletion strains, locus YCL061C, strain MRC1 (second series), active compounds read low 0.996 | [2] 1 | S. cerevisiae deletion strains, locus YDR363W, strain ESC2, active compounds read low 0.999 | S. cerevisiae deletion strains, locus YER002W, strain NOP16, active compounds read low 1.01 | [3] 0.989 | [4] 1.02 | [5] 0.976 | [6] 0.987 | S. cerevisiae deletion strains, locus YNL175C, strain NOP13, active compounds read low 1.02 | S. cerevisiae deletion strains, locus YNL197C, strain WHI3, active compounds read low 0.989 | S. cerevisiae deletion strains, locus YNL224C, strain SQS1, active compounds read low 0.99 | [7] 0.998 | S. cerevisiae deletion strains, locus YOR083W, strain WHI5 (second series), active compounds read low 0.99 | [8] 0.987 | [9] 1

O=C(Nc1c(Br)c(C2CC2)nn1-c1ccccc1)C(Cl)(Cl)Cl
inactive: S. cerevisiae deletion strains, locus YAR019C, strain CDC15, active compounds read low 0.92 | S. cerevisiae deletion strains, locus YBL105C, strain PKC1, active compounds read low 0.913 | S. cerevisiae deletion strains, locus YBR135W, strain CKS1, active compounds read low 0.914 | S. cerevisiae deletion strains, locus YBR136W, strain MEC1, active compounds read low 0.923 | S. cerevisiae deletion strains, locus YBR160W, strain CDC28, active compounds read low 0.92 | S. cerevisiae deletion strains, locus YDL017W, strain CDC7, active compounds read low 0.929 | S. cerevisiae deletion strains, locus YDL028C, strain MPS1, active compounds read low 0.93 | [10] 0.927 | S. cerevisiae deletion strains, locus YDL108W, strain KIN28, active compounds read low 0.925 | S. cerevisiae deletion strains, locus YDL132W, strain cdc53, active compounds read low 0.917 | S. cerevisiae deletion strains, locus YDL214C, strain PRR2, active compounds read low 0.897 | S. cerevisiae deletion strains, locus YDR052C, strain DBF4, active compounds read low 0.918 | S. cerevisiae deletion strains, locus YDR054C, strain cdc34, active compounds read low 0.921 | S. cerevisiae deletion strains, locus YDR226W, strain ADK1, active compounds read low 0.909 | S. cerevisiae deletion strains, locus YDR477W, strain SNF1, active compounds read low 0.826 | S. cerevisiae deletion strains, locus YER123W, strain YCK3, active compounds read low 0.769 | S. cerevisiae deletion strains, locus YER133W, strain GLC7, active compounds read low 0.802 | S. cerevisiae deletion strains, locus YFL009W, strain cdc4, active compounds read low 0.92 | S. cerevisiae deletion strains, locus YFL029C, strain CAK1, active compounds read low 0.92 | S. cerevisiae deletion strains, locus YFR003C, strain YPI1, active compounds read low 0.922 | S. cerevisiae deletion strains, locus YFR019W, strain FAB1, active compounds read low 0.932 | S. cerevisiae deletion strains, locus YFR028C, strain CDC14, active compounds read low 0.908 | S. cerevisiae deletion strains, locus YGR040W, strain KSS1, active compounds read low 0.784 | S. cerevisiae deletion strains, locus YGR052W, strain FMP48, active compounds read low 0.856 | S. cerevisiae deletion strains, locus YGR092W, strain DBF2, active compounds read low 0.693 | [11] 0.896 | S. cerevisiae deletion strains, locus YHR079C, strain IRE1, active compounds read low 0.919 | S. cerevisiae deletion strains, locus YHR082C, strain KSP1, active compounds read low 0.919 | S. cerevisiae deletion strains, locus YHR205W, strain SCH9, active compounds read low 0.821 | S. cerevisiae deletion strains, locus YIL147C, strain SLN1, active compounds read low 0.932 | S. cerevisiae deletion strains, locus YJL095W, strain BCK1, active compounds read low 0.824 | S. cerevisiae deletion strains, locus YJL128C, strain PBS2, active compounds read low 0.908 | S. cerevisiae deletion strains, locus YJL157C, strain FAR1, active compounds read low 0.904 | S. cerevisiae deletion strains, locus YJR016C, strain ILV3, active compounds read low 0.929 | S. cerevisiae deletion strains, locus YJR066W, strain TOR1 (second series), active compounds read low 0.832 | S. cerevisiae deletion strains, locus YJR066W, strain TOR1, active compounds read low 0.86 | S. cerevisiae deletion strains, locus YKL067W, strain YNK1, active compounds read low 0.897 | S. cerevisiae deletion strains, locus YKL101W, strain HSL1, active compounds read low 0.882 | S. cerevisiae deletion strains, locus YKL193C, strain SDS22, active compounds read low 0.921 | S. cerevisiae deletion strains, locus YKL203C, strain TOR2, active compounds read low 0.879 | S. cerevisiae deletion strains, locus YLR133W, strain CKI1, active compounds read low 0.871 | S. cerevisiae deletion strains, locus YLR403W, strain SFP1, active compounds read low 0.714 | S. cerevisiae deletion strains, locus YML070W, strain DAK1, active compounds read low 0.901 | S. cerevisiae deletion strains, locus YMR001C, strain CDC5, active compounds read low 0.922 | S. cerevisiae deletion strains, locus YMR205C, strain PFK2 (second series), active compounds read low 0.883 | S. cerevisiae deletion strains, locus YMR277W, strain FCP1, active compounds read low 0.915 | S. cerevisiae deletion strains, locus YNL006W, strain LST8, active compounds read low 0.921 | S. cerevisiae deletion strains, locus YNL020C, strain ARK1, active compounds read low 0.878 | S. cerevisiae deletion strains, locus YNL161W, strain CBK1, active compounds read low 0.925 | S. cerevisiae deletion strains, locus YNL183C, strain NPR1, active compounds read low 0.864 | S. cerevisiae deletion strains, locus YNL207W, strain RIO2, active compounds read low 0.928 | S. cerevisiae deletion strains, locus YNL222W, strain SSU72, active compounds read low 0.928 | S. cerevisiae deletion strains, locus YNL307C, strain MCK1 (second series), active compounds read low 0.812 | S. cerevisiae deletion strains, locus YOL078W, strain AVO1, active compounds read low 0.912 | S. cerevisiae deletion strains, locus YOL136C, strain PFK27, active compounds read low 0.895 | S. cerevisiae deletion strains, locus YOR061W, strain CKA2, active compounds read low 0.872 | S. cerevisiae deletion strains, locus YOR119C, strain RIO1, active compounds read low 0.822 | S. cerevisiae deletion strains, locus YOR231W, strain MKK1, active compounds read low 0.898 | S. cerevisiae deletion strains, locus YOR329C, strain SCD5, active compounds read low 0.925 | S. cerevisiae deletion strains, locus YPL031C, strain PHO85, active compounds read low 0.814 | S. cerevisiae deletion strains, locus YPL153C, strain RAD53, active compounds read low 0.82 | S. cerevisiae deletion strains, locus YPL204W, strain HRR25, active compounds read low 0.735 | S. cerevisiae deletion strains, locus YPL209C, strain IPL1, active compounds read low 0.922 | S. cerevisiae deletion strains, locus YPL256C, strain CLN2, active compounds read low 0.961 | S. cerevisiae deletion strains, locus YPR025C, strain CCL1, active compounds read low 0.923 | S. cerevisiae deletion strains, locus YPR106W, strain ISR1, active compounds read low 0.935 | S. cerevisiae deletion strains, locus YPR111W, strain DBF20, active compounds read low 0.925 | S. cerevisiae deletion strains, strain NNK1, active compounds read low 0.944 | S. cerevisiae deletion strains, strain TSCII, active compounds read low 0.92
active: S. cerevisiae deletion strains, locus YKL048C, strain ELM1, active compounds read low 0.802 | S. cerevisiae deletion strains, locus YLR113W, strain HOG1, active compounds read low 0.858

Cc1cc(NC(=O)C(Cl)(Cl)Cl)n(-c2ccccc2)n1
active: [18] 0.678 | [21] 0.728
inactive: [1] 0.984 | [12] 0.987 | [10] 0.995 | [13] 0.936 | [2] 0.898 | [14] 0.994 | [3] 0.984 | [11] 0.888 | [15] 0.97 | S. cerevisiae deletion strains, locus YJL187C, strain SWE1, active compounds read low 0.979 | [16] 0.987 | [17] 1 | [19] 0.985 | [20] 0.948 | [22] 1.02 | [23] 0.991 | [24] 0.982 | [5] 1.02 | S. cerevisiae deletion strains, locus YNL128W, strain TEP1, active compounds read low 0.975 | [6] 1 | [25] 0.978 | [7] 0.97 | [26] 0.974 | S. cerevisiae deletion strains, locus YOL006C, strain TOP1, active compounds read low 0.864 | [8] 1.04 | [9] 1 | [27] 0.838 | S. cerevisiae strains, strain wild type, active compounds read low 0.96

CC(=O)Nc1cccc(-n2nnc(SCc3ccccc3)n2)c1
inactive: [1] 1.02 | [12] 1.01 | S. cerevisiae deletion strains, locus YCL061C, strain MRC1, active compounds read low 1.03 | [10] 0.995 | [13] 0.988 | [2] 1.03 | [14] 1 | [3] 1.02 | [4] 0.986 | [11] 1.06 | [15] 0.988 | [16] 1.02 | [17] 1.03 | [18] 0.976 | [19] 0.997 | [20] 0.949 | [21] 1.1 | [22] 0.982 | [23] 0.993 | [24] 1.01 | [6] 1.02 | [25] 1.01 | [7] 1.01 | [26] 1.01 | [8] 0.968 | [9] 0.958 | [27] 1.08
